About 83,000 compounds went through this panel and 20% of them were active in at least one assay; those are over-represented in the sample as a whole.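 The endpoint reported here, percent growth, reads 100 for growth as untreated, 0 for no net growth and -100 for all cells dead.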 Unmarked numbers belong to inactive results. The source made the active and inactive calls. Rule for the calls: active = growth percent below 10; inactive = the rest. Where a SMILES comes first, the peptide text is derived from it. Bridges are numbered along the chain shown (N, C = ends). [ ]: non-standard residue; d: D form. The star is where a group is joined. ξ: configuration not given here. ξNMePhe(4-NMe2) = CNC(Cc1ccc(N(C)C)cc1)C(=O)O; Picolinoyl(3-OH) = O=C(c1ncccc1O)*; ξPip(4-oxo) = O=C1CCNC(C(=O)O)C1; Phg = N[CH](C(=O)O)c1ccccc1; Abu = CC[CH](N)C(=O)O
The compounds below were run on SNB-75 CNS (assay: NCI-60 one-dose screen, 48 h (100 = growth as untreated, 0 = no growth, -100 = all killed)). Conditions: 10 µM.

Going from `N#CC1(Nc2ccc3c4c(cccc24)CC3)CCCCC1` to `Cc1cc2ccccc2c(O)c1C#N`, the growth falls from 78.6% to 78.3%.

First: CCCC1(c2ccccc2)NC(=O)NC1=O (stereo not given)
Second: CCC(C#N)(CC)c1ccccc1
The growth of the first is higher: 86.5% for the first, 84.6% for the second.

Compared with `O=C(NN=C1CCCCC1)C(=O)NN=C1CCCCC1`, `O=c1[nH]nc(SC2CCCCC2)c(=O)[nH]1` is lower in growth: 103% for the first, 82.3% for the second.

First: CC(=O)OC(OC(C)=O)C1CCCO1 (stereo not given)
Second: CC(=O)Oc1ccc(Br)cc1C(=O)O
The growth of the first is lower: 90.2% for the first, 101% for the second.

First: Nc1ncnc2[nH]ncc12
Second: N#CSc1cc(S(N)(=O)=O)ccc1N
The growth of the first is lower: 33.3% for the first, 85.5% for the second.

First: Cc1ccc(C(=O)c2ccccc2)c(C)c1
Second: O=C(c1ccc(Cl)cc1)c1ccccc1Cl
The growth of the first is lower: 84.4% for the first, 100% for the second.

First: CC(=O)OCC1=CC2OC(=O)C3=COC(OC4OC(CO)C(O)C(O)C4O)C1C32 (stereo not given)
Second: CC1OC(Oc2c(-c3ccc(O)c(O)c3)oc3cc(O)cc(O)c3c2=O)C(O)C(O)C1O (stereo not given)
The growth of the first is higher: 104% for the first, 96.5% for the second.

First: CC1(C)N=C(N)N=C(N)N1c1cccc(Br)c1
Second: Oc1ccccc1-c1nnco1
The growth of the first is higher: 58.6% for the first, 45.5% for the second.

Compared with `C/C(=C\c1ccc([N+](=O)[O-])cc1)C(=O)O`, `O=[N+]([O-])c1ccc(/C=C/C=C/c2ccccc2)c(Cl)c1` is higher in growth: 88.5% for the first, 94.2% for the second.

Compared with `CO[C@H]1C[C@@H]2CC[C@@H](C)[C@@](O)(O2)C(=O)C(=O)N2CCCC[C@H]2C(=O)O[C@H]([C@H](C)C[C@@H]2CC[C@@H](O)[C@H](OC)C2)CC(=O)[C@H](C)C=C(C)[C@@H](O)[C@@H](OC)C(=O)[C@H](C)C[C@H](C)/C=C/C=C/C=C1C`, `CCC1NC(=O)C(NC(=O)c2ncccc2O)C(C)OC(=O)C(c2ccccc2)NC(=O)C2CC(=O)CCN2C(=O)C(Cc2ccc(N(C)C)cc2)N(C)C(=O)C2CCCN2C1=O` (stereo not given) (tested in a mixture with another compound) ({Picolinoyl(3-OH)}-T[Abu]P[ξNMePhe(4-NMe2)][ξPip(4-oxo)][Phg]; ester 1-C; configuration not given here) is higher in growth: 13.3% for the first, 45.4% for the second.

Compared with `Cc1cccc(C(=O)N(C(C)C)C(C)C)c1`, `CC(C)OC(=O)c1cc(NC(=S)OC(C)C)ccc1Cl` is higher in growth: 95% for the first, 109% for the second.

Going from `CC1(C)/C(=C\CO)C2CCC1C2` (stereo not given) to `CC1CC(O)CC(C)(C)C1` (stereo not given), the growth rises from 93.2% to 94%.

Compared with `CN(C)c1ccc(S(=O)(=O)O)cc1`, `CC(=O)c1ccc(C(C)(C)C)cc1` is higher in growth: 96.3% for the first, 97.7% for the second.

First: C=CCNc1ccccc1
Second: Oc1ccccc1O
The growth of the first is lower: 82.7% for the first, 89.4% for the second.

First: CCOC(=O)C(CCC(C)C)C(=O)OCC
Second: CC(C)C1CCCCC1O (stereo not given)
The growth of the first is lower: 94.6% for the first, 108% for the second.

Compared with `COc1cccc(Sc2ccc([N+](=O)[O-])c3no[n+]([O-])c23)c1`, `Clc1ccc(-c2n[nH]c3c2Cc2ccccc2-3)cc1Cl` is higher in growth: 31.8% for the first, 84.9% for the second.

Going from `OCCN1CCOCC1` to `c1ccc2c(c1)Sc1ccccc1S2`, the growth falls from 90.4% to 89.6%.

In the case of `COc1ccc2c(NCCCCCCCCNc3c4ccccc4nc4cc(OC)ccc34)c3ccccc3nc2c1`, the growth is reported as -100% (active).
`COc1cc2c(cc1O)CC[C@@H]1C2CC[C@@]2(C)C1CC[C@@H]2O` (stereo not given in full) was tested, and the growth was 3.42% (active).

What follows are compounds tested on SNB-19 CNS in the same assay as above. Conditions: 10 µM.

Compared with `N#CC1(Nc2ccc3c4c(cccc24)CC3)CCCCC1`, `Cc1cc2ccccc2c(O)c1C#N` is lower in growth: 107% for the first, 100% for the second.

Compared with `CCCC1(c2ccccc2)NC(=O)NC1=O` (stereo not given), `CCC(C#N)(CC)c1ccccc1` is lower in growth: 105% for the first, 99.5% for the second.

Going from `O=C(NN=C1CCCCC1)C(=O)NN=C1CCCCC1` to `O=c1[nH]nc(SC2CCCCC2)c(=O)[nH]1`, the growth falls from 110% to 103%.

First: CC1CCCC(CC(N)=O)CC1 (stereo not given)
Second: CC(C)C1CCCCC1O (stereo not given)
The growth of the first is higher: 110% for the first, 104% for the second.

Going from `CC(=O)OC(OC(C)=O)C1CCCO1` (stereo not given) to `CC(=O)Oc1ccc(Br)cc1C(=O)O`, the growth falls from 109% to 95%.

Compared with `CCOc1ccc(/C=N/N=C(N)N)cc1OCC`, `CC1(C)N=C(N)N=C(N)N1c1cccc(Br)c1` is lower in growth: 97.6% for the first, 44.9% for the second.

Going from `Nc1ncnc2[nH]ncc12` to `N#CSc1cc(S(N)(=O)=O)ccc1N`, the growth rises from 71.3% to 102%.

First: Cc1ccc(C(=O)c2ccccc2)c(C)c1
Second: O=C(c1ccc(Cl)cc1)c1ccccc1Cl
The growth of the first is higher: 111% for the first, 85.1% for the second.

Going from `COc1cc2c(cc1O)CC[C@@H]1C2CC[C@@]2(C)C1CC[C@@H]2O` (stereo not given in full) to `CC1(C)/C(=C\CO)C2CCC1C2` (stereo not given), the growth rises from 28.9% to 106%.

Compared with `CC(=O)OCC1=CC2OC(=O)C3=COC(OC4OC(CO)C(O)C(O)C4O)C1C32` (stereo not given), `CC1OC(Oc2c(-c3ccc(O)c(O)c3)oc3cc(O)cc(O)c3c2=O)C(O)C(O)C1O` (stereo not given) is lower in growth: 111% for the first, 105% for the second.

Going from `C/C(=C\c1ccc([N+](=O)[O-])cc1)C(=O)O` to `O=[N+]([O-])c1ccc(/C=C/C=C/c2ccccc2)c(Cl)c1`, the growth rises from 97.7% to 99.7%.

Going from `Oc1ccccc1-c1nnco1` to `Oc1ccccc1O`, the growth falls from 93.2% to 80.2%.

Compared with `CO[C@H]1C[C@@H]2CC[C@@H](C)[C@@](O)(O2)C(=O)C(=O)N2CCCC[C@H]2C(=O)O[C@H]([C@H](C)C[C@@H]2CC[C@@H](O)[C@H](OC)C2)CC(=O)[C@H](C)C=C(C)[C@@H](O)[C@@H](OC)C(=O)[C@H](C)C[C@H](C)/C=C/C=C/C=C1C`, `CCC1NC(=O)C(NC(=O)c2ncccc2O)C(C)OC(=O)C(c2ccccc2)NC(=O)C2CC(=O)CCN2C(=O)C(Cc2ccc(N(C)C)cc2)N(C)C(=O)C2CCCN2C1=O` (stereo not given) (tested in a mixture with another compound) ({Picolinoyl(3-OH)}-T[Abu]P[ξNMePhe(4-NMe2)][ξPip(4-oxo)][Phg]; ester 1-C; configuration not given here) is higher in growth: 46.2% for the first, 78.4% for the second.

Going from `Cc1cccc(C(=O)N(C(C)C)C(C)C)c1` to `CC(C)OC(=O)c1cc(NC(=S)OC(C)C)ccc1Cl`, the growth falls from 99.6% to 92.3%.

Going from `CN(C)c1ccc(S(=O)(=O)O)cc1` to `CC(=O)c1ccc(C(C)(C)C)cc1`, the growth falls from 109% to 95.6%.

First: C=CCNc1ccccc1
Second: c1ccc2c(c1)Sc1ccccc1S2
The growth of the first is lower: 91.5% for the first, 100% for the second.

First: CCOC(=O)C(CCC(C)C)C(=O)OCC
Second: CC1CC(O)CC(C)(C)C1 (stereo not given)
The growth of the first is higher: 109% for the first, 104% for the second.

Going from `COc1cccc(Sc2ccc([N+](=O)[O-])c3no[n+]([O-])c23)c1` to `Clc1ccc(-c2n[nH]c3c2Cc2ccccc2-3)cc1Cl`, the growth rises from 83.3% to 93.8%.

Going from `OCCN1CCOCC1` to `C#CCSc1nnnn1-c1ccc(Br)c(C)c1`, the growth falls from 102% to 86.4%.

For `COc1ccc2c(NCCCCCCCCNc3c4ccccc4nc4cc(OC)ccc34)c3ccccc3nc2c1`, the growth was -86.7% (active).

Source: PubChem BioAssay (NCI)
